The nature of assay [1]: inhibitors of TNFa-induced NFkB p65 translocation, primary screen, imaging, HUVEC, MLSMR starter and 10KST1 sets (AID 438;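 active = inhibition above 20% together with a positive visual image hit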;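 note: compound added about 3h40 before a 20 min TNFalpha stimulation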;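 for inhibition: signal is the nuclear over cytoplasmic p65 intensity ratio per well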). The following applies: HUVEC TNFa-induced p65 nuclear translocation; cell count: measured here: nuclei count (cytotoxicity indicator), at 2.08 µM; inhibition: at 2 µM, stronger effect = higher value, 0% TNFa-plus-vehicle, 100% no-TNFa wells.
Assay [2] is described as follows: inhibitors of mutant huntingtin aggregation, primary screen, imaging, exon1htt(103Q)mCFP cells, high-content imaging (AID 483).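 For nuclei count: percent of the per-plate median nuclei count of sample wells.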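 Note: compound exposure lasted 3 days before fixation.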 The following applies: exon1htt(103Q)mCFP cell line, aggregate imaging, at 2 µM; inhibition of aggregation: stronger effect = higher value; nuclei count: measured here: cell count, toxicity.
A short description of assay [3]: inhibitors of E-selectin induction by TNFa, primary screen, imaging, HUVEC, immunofluorescence, MLSMR starter and 10KST1 sets (AID 487;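 active = visually confirmed hit in the image check and inhibition above 20%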;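 for inhibition: signal is fraction of cell area covered by stained E-selectin grains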;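 for nuclei count: 100% = median nuclei count of all wells on the same plate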). The note with it: HUVEC TNFalpha-induced E-selectin immunofluorescence imaging, at 2 µM; inhibition: stronger effect = higher value; nuclei count: measured here: cell number, toxicity.
The target in assay [4] is Voltage-gated potassium channel subunit beta-2 (Rattus norvegicus) (UniProt P62483). Nature of the assay: KvBeta enzyme negative modulators, primary screen, biochemical, NADPH fluorescence (AID 622;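 active = fluorescence slope higher than the sample average by over 3 SD, cut at about -0.22 in these data, passing the limit was not always enough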;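 note: slope of raw intensity against log time taken from 70 to 1610 s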). The note with it: recombinant KvBeta, 4-cyanobenzaldehyde reduction, at 10 µM, stronger effect = higher value.
The target is the same in assay [5]. The assay can be described thus: KvBeta positive modulators, primary screen, biochemical, NADPH fluorescence (AID 623;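 active = NADPH fluorescence slope more negative than the mean of all samples by about 3 SD, 99.7% confidence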;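 note: fluorescence intensity change per second fitted from 20 to 320 s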). The note with it: Recombinant KvBeta, NADPH fluorescence decrease slope, 10 min; at 10 µM; stronger effect = lower value.
The target of assay [6] is Alpha-2C adrenergic receptor (Homo sapiens) (UniProt P18825). Nature of the assay: modulators of alpha2C/GIRK thallium flux, primary screen, cell-based, HEK293 alpha2C/GIRK1/2 (AID 624;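 active = fluorescence slope after compound addition differing from the mean of all screened samples at 99.7% confidence, in either direction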;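 note: slope of fluorescence ratio to pre-addition baseline per second over 15 to 24 s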). The note with it: thallium flux BTC fluorescence, at 10 µM, actives lie on both sides.
Assay [7] is described as follows: inhibitors of Sendai virus-induced IRF3 signaling, primary screen, TLR/RLR signaling modifier project, cell-based, Sendai virus stimulus, luciferase, 10K MLSCN set (AID 602276;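 active = inhibition at or above 50% at 10 µM; inactive = inhibition below 50%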;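 note: firefly luciferase from ISG56 promoter only with Renilla not read in this screen; 0% = Sendai virus plus DMSO and 100% = medium plus DMSO without virus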). The following applies: HEK293 RL24 IRF3 luciferase reporter, at 10 µM, stronger effect = higher value.
Assay [8] is described as follows: inhibitors of poly I:C-induced TLR3 signaling, primary screen, cell-based, poly I:C stimulus, luciferase, 10K MLSCN set (AID 602277;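 active = inhibition of the reporter signal at or above 50%; inactive = inhibition below 50%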). The following applies: HEK293-TLR3 RL24 IRF3 luciferase reporter, at 10 µM, stronger effect = higher value.

Calls of active or inactive are those of the source.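 Rule for the calls, unless noted: active = visual image review flags a hit and inhibition of aggregation exceeds 20%; inconclusive = visual hit but inhibition at or below 20%; inactive = no hit on visual image review.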

We go through ten molecules from PubChem BioAssay.

Voltage-gated potassium channel subunit beta-2 (Rattus norvegicus), sequence (P62483 whole entry, looked up): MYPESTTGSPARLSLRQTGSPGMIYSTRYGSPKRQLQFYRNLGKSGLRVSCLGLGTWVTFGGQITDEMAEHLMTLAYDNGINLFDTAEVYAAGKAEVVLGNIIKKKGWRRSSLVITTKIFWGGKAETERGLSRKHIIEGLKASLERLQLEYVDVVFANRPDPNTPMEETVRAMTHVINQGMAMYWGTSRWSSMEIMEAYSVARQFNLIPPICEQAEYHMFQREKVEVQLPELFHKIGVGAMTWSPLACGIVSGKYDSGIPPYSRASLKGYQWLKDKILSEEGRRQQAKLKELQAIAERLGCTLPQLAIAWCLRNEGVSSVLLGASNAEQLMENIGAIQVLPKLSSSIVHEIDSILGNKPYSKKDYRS
Alpha-2C adrenergic receptor (Homo sapiens), sequence (P18825 whole entry, looked up): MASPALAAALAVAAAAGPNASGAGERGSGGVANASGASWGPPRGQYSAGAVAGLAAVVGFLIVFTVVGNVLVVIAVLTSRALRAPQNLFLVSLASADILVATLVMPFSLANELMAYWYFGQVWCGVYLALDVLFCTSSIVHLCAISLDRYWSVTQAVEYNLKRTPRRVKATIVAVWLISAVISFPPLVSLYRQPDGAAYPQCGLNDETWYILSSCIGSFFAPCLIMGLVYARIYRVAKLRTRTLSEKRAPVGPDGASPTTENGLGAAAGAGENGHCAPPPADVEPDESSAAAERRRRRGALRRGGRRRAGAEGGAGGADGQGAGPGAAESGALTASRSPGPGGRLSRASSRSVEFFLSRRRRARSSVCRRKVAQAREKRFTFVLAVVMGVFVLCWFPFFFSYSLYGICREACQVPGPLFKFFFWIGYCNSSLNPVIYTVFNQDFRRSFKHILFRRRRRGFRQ

On to `O=C(COC(=O)c1cnccn1)Nc1ccc2c(c1)OCO2`, for which, in assay [1], the cell count is 589. In addition, the inhibition in assay [1] was 7.8% (inactive); in assay [3], -56.6% (inactive); in assay [7], 5.28% (inactive); in assay [8], 21.1% (inactive). In assay [2], the inhibition of aggregation is -8% (inactive). The nuclei count in assay [2] amounted to 103%; in assay [3], 105%. In assay [4], the fluorescence slope was -0.484 (inactive). In addition, in assay [5], the NADPH fluorescence slope was -2.2e-05 (inactive). In assay [6], the slope is 0.00566 (inactive).
Consider `COC(=O)C(C#N)C(=C1C(=O)CC(C)(C)CC1=O)c1ccc(O)cc1` (stereo not given), for which, in assay [1], the cell count came to 315. The inhibition in assay [1] was 1.2% (inactive); in assay [3] it was 15% (inactive); in assay [7] it was 9.88% (inactive); in assay [8] it was 10.9% (inactive). The inhibition of aggregation in assay [2] was 12% (inactive). The results for the nuclei count in assay [2] and in assay [3] were 92.7% and 109%, respectively. Moreover, in assay [4], the fluorescence slope is -0.319 (inactive). Besides, in assay [5], the NADPH fluorescence slope was -2.3e-05 (inactive). Also, the slope in assay [6] was 0.00607 (inactive).
Regarding `O=C(Cn1c(C(=O)NCC2CCCO2)cc2sccc21)c1ccccc1` (stereo not given), the cell count in assay [1] came to 280. The inhibition in assay [1] is -13.4% (inactive); in assay [3], -77.7% (inactive); in assay [7] it was 5.12% (inactive); in assay [8], 4.66% (inactive). Also, in assay [2], the inhibition of aggregation was 20.2% (inactive). The nuclei count in assay [2] was 80%; in assay [3], 99.3%. For the same molecule, in assay [4], the fluorescence slope was -0.611 (inactive). The NADPH fluorescence slope in assay [5] is 5.3e-06 (inactive). For the same molecule, the slope in assay [6] was 0.00924 (inactive).
In the case of `Cc1ccc(C)c(N(CC(=O)NC2CCCC2)C(=O)CCCC(=O)Nc2ccccn2)c1`, the cell count in assay [1] is 516. The inhibition is -18.3% (inactive) in assay [1], -50.6% (inactive) in assay [3], 13.6% (inactive) in assay [7] and 27.2% (inactive) in assay [8]. In addition, the inhibition of aggregation in assay [2] was 7.5% (inactive). Further, the nuclei count in assay [2] was 93.9%; in assay [3], 95.7%. In addition, in assay [4], the fluorescence slope is -0.539 (inactive). Besides, the NADPH fluorescence slope in assay [5] is -4.4e-05 (inactive). In addition, in assay [6], the slope is 0.00581 (inactive).
Take `COc1ccc(-n2c(COc3cccc(C)c3)nnc2SCC(=O)NCc2ccco2)cc1`: the cell count in assay [1] is 707. The inhibition in assay [1] is -6.3% (inactive); in assay [3], -54.8% (inactive); in assay [7] it was -3.09% (inactive); in assay [8], 10.9% (inactive). For the same molecule, in assay [2], the inhibition of aggregation was 5.1% (inactive). Also, the nuclei count in assay [2] and in assay [3] was 100% each time. Also, the fluorescence slope in assay [4] was -0.596 (inactive). Also, the NADPH fluorescence slope in assay [5] is -6.6e-05 (inactive). In assay [6], the slope was 0.00613 (inactive).
`CCc1ccccc1NC(=O)C(C#N)Cc1cccnc1` (stereo not given): the cell count in assay [1] amounted to 575. Further, the inhibition was -1.5% (inactive) in assay [1], -21.3% (inactive) in assay [3], -6.51% (inactive) in assay [7] and 19% (inactive) in assay [8]. For the same molecule, the inhibition of aggregation in assay [2] is 2.2% (inactive). Besides, the results for the nuclei count in assay [2] and in assay [3] were 100% and 104%, respectively. Besides, the fluorescence slope in assay [4] was -0.51 (inactive). Besides, the NADPH fluorescence slope in assay [5] was -9e-07 (inactive). Further, the slope in assay [6] was 0.00548 (inactive).
Regarding `C=CCSc1nnc(Cc2c(C)[nH]c3ccccc23)o1`, the cell count in assay [1] is 800. In addition, the inhibition is 3.5% (inactive) in assay [1], -15.9% (inactive) in assay [3], 7.53% (inactive) in assay [7] and 15% (inactive) in assay [8]. In addition, the inhibition of aggregation in assay [2] was 20.5% (inactive). For the same molecule, the nuclei count in assay [2] stood at 92.7%; in assay [3], 118%. Besides, the fluorescence slope in assay [4] was -0.427 (inactive). Moreover, the NADPH fluorescence slope in assay [5] is -6e-05 (inactive). Moreover, the slope in assay [6] was 0.00499 (inactive).
Turning to `COc1cccc(NC(=O)C2CCN(c3ncccn3)CC2)c1`, the cell count in assay [1] amounted to 746. The inhibition in assay [1] was -18.4% (inactive); in assay [3], -62.3% (inactive); in assay [7], 0.711% (inactive); in assay [8] it was -6.34% (inactive). For the same molecule, in assay [2], the inhibition of aggregation is -8.1% (inactive). The nuclei count in assay [2] was 94.4%; in assay [3], 129%. In assay [4], the fluorescence slope was -0.437 (inactive). The NADPH fluorescence slope in assay [5] is -1.9e-05 (inactive). For the same molecule, in assay [6], the slope is 0.00449 (inactive).
For `CCCCCCNC(=O)c1c(N)n(/N=C/c2ccco2)c2nc3ccccc3nc12`, the cell count in assay [1] was determined as 602. Also, the inhibition in assay [1] is 11.2% (inactive); in assay [3], 26.4% (inactive); in assay [7], 11.1% (inactive); in assay [8] it was 8.29% (inactive). For the same molecule, the inhibition of aggregation in assay [2] is -16.8% (inactive). Also, the figures for the nuclei count in assay [2] and in assay [3] were 79.6% and 104%, respectively. Further, the fluorescence slope in assay [4] is -0.251 (inactive). The NADPH fluorescence slope in assay [5] was -6e-06 (inactive). The slope in assay [6] is 0.00525 (inactive).
For `Cc1ccc2cc(C(c3nnnn3CC3CCCO3)N3CCc4ccccc4C3)c(=O)[nH]c2c1` (stereo not given), the cell count in assay [1] was 691. The inhibition in assay [1] was -6.9% (inactive); in assay [3], -102% (inactive); in assay [7], 14% (inactive); in assay [8], 29.9% (inactive). The inhibition of aggregation in assay [2] is 0.5% (inactive). For the same molecule, the results for the nuclei count in assay [2] and in assay [3] were 78.6% and 120%, respectively. Moreover, the fluorescence slope in assay [4] is -0.523 (inactive). Moreover, the NADPH fluorescence slope in assay [5] was -3.7e-05 (inactive). Also, the slope in assay [6] is 0.00473 (inactive).
